Our source for the outcome and AC50 values is PubChem BioAssay (EPA / NIEHS).

The nature of test [1]: APR_HepG2_StressKinase_1hr: Apredica 1-hour HepG2 Assay for Stress Kinase (AID 2282906). The following applies: HepG2 stress kinase (phospho-c-Jun) imaging, actives raise or lower the signal. In outline: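 High-content imaging of phospho-c-Jun immunostaining (with Hoechst nuclear identification) after a 1 h exposure of HepG2 cells to 10 concentrations from 0.39 to 200 uM, final DMSO 0.5%. Fitted bidirectionally against DMSO.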

Test [2] can be described thus: APR_HepG2_NuclearSize_24hr: Apredica 24-hour HepG2 Assay for Nuclear Size (AID 2282907). Particulars: high-content imaging, actives raise or lower the signal. In outline:
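Read-out: nuclear diameter from Hoechst 33342 (2 ug/mL) imaging of fixed HepG2 cells, 20x, six fields/well. Compounds ran at 0.39–200 uM for 24 hr, 0.5% DMSO final. Gain or loss was fitted bidirectionally relative to the DMSO baseline.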

Test [3] can be described thus: APR_HepG2_CellLoss_24hr: Apredica 24-hour HepG2 Assay for Cell Loss (AID 2282908).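 On AC50: fit in both directions so a hit may be cell loss or gain.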 Particulars: high-content imaging. In outline:
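Read-out: Hoechst 33342-stained nuclei counted by automated fluorescence imaging after formaldehyde fixation and Triton permeabilization. Ten concentrations, 0.39 to 200 uM, duplicate wells, 0.5% DMSO final. Gain or loss of signal fitted relative to DMSO baseline.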

A short description of test [4]: APR_HepG2_MicrotubuleCSK_24hr: Apredica 24-hour HepG2 Assay for Microtubule CSK Stabilty (AID 2282909). Particulars: HepG2 microtubule cytoskeleton imaging, actives raise or lower the signal. The method in brief:
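Read-out: alpha-tubulin immunofluorescence intensity by automated high-content imaging of fixed HepG2 cells after 24 h compound treatment. Ten concentrations, 0.39 to 200 uM, in duplicate; DMSO 0.5% v/v. Taxol positive control; DMSO-normalized bidirectional curve fitting.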

Test [5] is described as follows: APR_HepG2_MitoticArrest_24hr: Apredica 24-hour HepG2 Assay for Mitotic Arrest (AID 2282910). Particulars: high-content imaging, actives raise or lower the signal. In outline: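 Treatment lasted 24 hr in the human HepG2 line at 0.39–200 uM, solvent held at 0.5% DMSO. Fixed cells were stained with Hoechst 33342 and anti-phospho-histone H3, imaged at 20x, and analysed by gain- or loss-of-signal fitting against DMSO.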

The nature of test [6]: APR_HepG2_MitoMembPot_24hr: Apredica 24-hour HepG2 Assay for Mitochondrial Membrane Potential (AID 2282911). Particulars: imaging, actives raise or lower the signal. In outline: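 Cells are dosed for 24 hr across 0.39 to 200 uM with solvent held at 0.5% DMSO. They are then stained with 250 nM MitoTracker Red CMXRos for 30 min, fixed in 3.7% formaldehyde and imaged.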
Test [7] is described as follows: APR_HepG2_p53Act_24hr: Apredica 24-hour HepG2 Assay for p53 Activation (AID 2282913).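 Further: p53 protein immunofluorescence averaged per cell in HepG2 with Hoechst nuclei.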 Particulars: high-content imaging, actives raise or lower the signal. The method in brief:
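Human HepG2 liver cells; 24 hr cpd treatment, 0.39–200 uM, 0.5% DMSO final. Fixed in 3.7% formaldehyde, permeabilized with 0.5% Triton X-100, stained with anti-p53/Cy5 plus Hoechst 33342. Six images per well at 20x; gain or loss vs DMSO.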

The nature of test [8]: APR_HepG2_CellCycleArrest_72hr: Apredica 72-hour HepG2 Assay for Cell Cycle Arrest (AID 2282914). The following applies: high-content imaging, actives raise or lower the signal. In outline: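 Read-out is Hoechst-stained nuclear DNA content measured by automated fluorescence imaging (20x, six images per well), fitted in both directions relative to DMSO. Human HepG2 liver cells received 0.39–200 uM compound for 72 hr at 0.5% v/v DMSO.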

A short description of test [9]: APR_HepG2_CellLoss_72hr: Apredica 72-hour HepG2 Assay for Cell Loss (AID 2282915). The following applies: high-content imaging. The method in brief:
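HepG2 cells were exposed for 72 hr to compounds at 0.39–200 uM (ten concentrations, duplicate) in 0.5% v/v final DMSO. Nuclei were stained with Hoechst 33342 after 3.7% formaldehyde fixation, imaged at 20x, and counted; fits bidirectional versus DMSO.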

Test [10] is described as follows: APR_HepG2_P-H2AX_72hr: Apredica 72-hour HepG2 Assay for H2AX Phosphorylation (AID 2282916).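 Further: phospho-histone H2A.x immunostain intensity per cell marking DNA damage.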 Particulars: imaging, actives raise or lower the signal. In outline:
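Readout: phospho-H2A.x immunofluorescence (FITC secondary) plus Hoechst nuclear stain, high-content imaging at 20x, six fields/well. HepG2, 72 hr compound exposure, 0.39–200 uM, final DMSO 0.5% v/v. Gain or loss fitted relative to DMSO baseline.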

The nature of test [11]: APR_HepG2_MitoMembPot_72hr: Apredica 72-hour HepG2 Assay for Mitochondrial Membrane Potential (AID 2282917). Particulars: imaging, actives raise or lower the signal. In outline:
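HepG2 cells exposed 72 h to compounds at 0.39–200 uM (0.5% v/v DMSO, duplicates); MitoTracker Red CMXRos 250 nM loaded 30 min before 3.7% formaldehyde fixation, imaged by HCS fluorescence. Bidirectional fit versus DMSO.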

Test [12] in a line: APR_HepG2_MitoticArrest_72hr: Apredica 72-hour HepG2 Assay for Mitotic Arrest (AID 2282918). The following applies: high-content imaging, actives raise or lower the signal. The method in brief:
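Read-out is phospho-histone H3 immunofluorescence with Hoechst nuclear segmentation, imaged at 20x. Human HepG2 liver cells received ten concentrations (0.39–200 uM, final DMSO 0.5% v/v) for 72 hr before fixation. Gain or loss of signal was fitted relative to DMSO.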

Test [13] can be described thus: APR_HepG2_MicrotubuleCSK_72hr: Apredica 72-hour HepG2 Assay for Microtubule CSK Stabilty (AID 2282919). Particulars: HepG2 microtubule cytoskeleton, high-content imaging, actives raise or lower the signal. The method in brief:
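Ten-point dosing (0.39–200 uM, 0.5% DMSO) of HepG2 for 72 hr, with taxol as the cytoskeletal positive control. The cells were formaldehyde-fixed and then stained with alpha-tubulin/Cy5 and Hoechst. Imaging at 20x used a −2 um Z offset for tubulin.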

Test [14] in a line: APR_HepG2_P-H2AX_24hr: Apredica 24-hour HepG2 Assay for H2AX Phosphorylation (AID 2282920). The following applies: high-content imaging, actives raise or lower the signal. In outline:
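HepG2, 24 hr, cpd 0.39–200 uM (10 conc, duplicate), DMSO 0.5% v/v final. Fix 3.7% formaldehyde, Triton X-100 permeabilize, anti-phospho-H2A.x 1:200 + Hoechst 2 ug/mL. Imaged, bidirectional fit vs DMSO.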

Test [15] in a line: APR_HepG2_StressKinase_72hr: Apredica 72-hour HepG2 Assay for Stress Kinase (AID 2282921). Particulars: HepG2 stress kinase (phospho-c-Jun) imaging, actives raise or lower the signal. The method in brief:
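Phospho-c-Jun immunofluorescence measured by high-content imaging at 20x, six fields per well; bidirectional curve fitting against DMSO as baseline. Dosing: 0.39–200 uM, 72 h, 0.5% DMSO final.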

Test [16] can be described thus: APR_HepG2_StressKinase_24hr: Apredica 24-hour HepG2 Assay for Stress Kinase (AID 2282922). Particulars: HepG2 stress kinase (phospho-c-Jun) imaging, actives raise or lower the signal. The method in brief: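 After 24 hr compound treatment (up to 200 uM, final DMSO 0.5% v/v), HepG2 cells are fixed and multiplex-labeled; phospho-c-Jun intensity is captured by high-content fluorescence imaging and analyzed relative to DMSO.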

Test [17] can be described thus: APR_HepG2_p53Act_72hr: Apredica 72-hour HepG2 Assay for p53 Activation (AID 2282923).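 Further: average cellular p53 protein immunofluorescence intensity in HepG2 cells.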 Particulars: high-content imaging, actives raise or lower the signal. In outline: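 Readout: p53 immunofluorescence quantified by automated high-content imaging at 20x, six fields per well, nuclei located via Hoechst. Dosing ran 72 hr over ten concentrations from 0.39 to 200 uM; bidirectional curve fitting against DMSO baseline.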

Test [18] is described as follows: APR_HepG2_MitoMass_72hr: Apredica 72-hour HepG2 Assay for Mitochondrial Mass (AID 2282924).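 Further: MitoTracker Red CMXRos stain intensity per cell imaged as mitochondrial mass.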 Particulars: high-content imaging, actives raise or lower the signal. In outline: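 Steps: treat HepG2 72 hr (0.39–200 uM, duplicate wells); load MitoTracker Red CMXRos, 250 nM, 30 min; fix with 3.7% formaldehyde, permeabilise with 0.5% Triton X-100; capture images, nuclei via Hoechst 33342; fit bidirectionally against DMSO.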

Test [19] is described as follows: APR_HepG2_NuclearSize_72hr: Apredica 72-hour HepG2 Assay for Nuclear Size (AID 2282925). Particulars: high-content imaging, actives raise or lower the signal. The method in brief:
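Compounds (0.39–200 uM, final DMSO 0.5%) were applied to HepG2 for 72 hr. Cells were then formaldehyde-fixed, permeabilized and labelled with Hoechst 33342. Nuclear diameter was quantified from six images per well.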

Test [20] is described as follows: APR_HepG2_MitoMass_24hr: Apredica 24-hour HepG2 Assay for Mitochondrial Mass (AID 2282912). Particulars: high-content imaging, actives raise or lower the signal. The method in brief:
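HepG2, 24 hr dosing, 10 concentrations 0.39–200 uM in duplicate, DMSO 0.5% final. MitoTracker Red CMXRos 250 nM, 30 min pre-fix; 3.7% formaldehyde fix. Imaging-based fluorescence intensity; gain/loss fit vs DMSO baseline.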

Molecules are shown by their SMILES. Activity calls are given as the source filed them. How the source made its calls: active means hit-call score of the fitted dose curve at least 0.9, where 1 is the maximum; inactive means score below 0.9.

With `C[Si](Cn1cncn1)(c1ccc(F)cc1)c1ccc(F)cc1`, the result in test [1], in test [2], in test [3], in [4], in [5] and in [6] was inactive. The call in test [7], in test [8], in test [10], in [11], in [12] and in test [13] was inactive. The result in test [14], in test [15], in [16], in test [17], in test [18] and in test [19] was inactive. Also, in [9], the AC50 – broadly, the midpoint of the concentration-response curve, whichever way the signal moves – is 57.8 µM (active).
On to `COP(=O)(OC)C(O)C(Cl)(Cl)Cl` (stereo not given), for which the call in [1], in test [2], in test [6], in test [20], in [7] and in [10] was inactive. In addition, the result in [11], in [12], in test [13], in test [15], in test [16] and in [18] was inactive. For the same compound, the compound was classed as inactive in test [19]. In addition, the AC50 is 76.8 µM (active) in [3]; 97.7 µM (active) in test [4]; 103 µM (active) in test [5]; 184 µM (active) in test [8]; 100 µM (active) in test [9]; 100 µM (active) in test [14]. In addition, the AC50 in test [17] was 113 µM (active).
For the compound `C=C(C)[C@H]1Cc2c(ccc3c2O[C@@H]2COc4cc(OC)c(OC)cc4[C@@H]2C3=O)O1`, the call in test [1], in [2], in test [4], in test [5], in test [13] and in [18] was inactive. For the same compound, the compound was classed as inactive in test [19]. Further, the AC50 was 15.7 µM (active) in [3]; 0.295 µM (active) in test [6]; 0.283 µM (active) in test [8]; 12.8 µM (active) in test [9]; 1.62 µM (active) in test [10]; 15.7 µM (active) in test [11]. For the same compound, the AC50 was 1.15 µM (active) in test [12], 12.2 µM (active) in test [14] and 4.05 µM (active) in [15].
Regarding `Cc1cc(C2CC2)nc(Nc2ccccc2)n1`, the compound was called inactive in test [1], in test [2], in [5], in test [6], in test [7] and in test [8]. Also, the compound was classed as inactive in test [11], in test [14], in test [15], in test [17], in test [18] and in [19]. The half-maximal activity concentration (AC50) in test [3] was 60.5 µM (active); in test [4], 98.6 µM (active); in test [9], 75.7 µM (active); in test [10] it was 51.8 µM (active); in [12] it was 70.1 µM (active); in [13], 56.9 µM (active).
As for `CCOP(=S)(OCC)SCCSCC`, the outcome in test [2], in test [3], in test [4], in test [5], in test [6] and in [20] was inactive. The call in [7], in test [8], in test [9], in test [10], in [11] and in [12] was inactive. Besides, the outcome in [13], in [14], in [15], in test [16], in [17] and in [18] was inactive. In addition, the outcome in test [19] was inactive.
Take `CC(C1CC1)C(O)(Cn1cncn1)c1ccc(Cl)cc1` (stereo not given): the compound was called inactive in [1], in [2], in test [3], in test [4], in [5] and in test [6]. The compound was called inactive in [7], in [8], in test [9], in test [10], in test [11] and in test [12]. In addition, the compound was called inactive in test [13], in test [14], in test [15], in [16], in [17] and in [18]. In test [19], the outcome was inactive.
Turning to `Cc1nn(-c2cc(NS(C)(=O)=O)c(Cl)cc2Cl)c(=O)n1C(F)F`, the outcome in test [1], in test [2], in [3], in test [4], in [5] and in [6] was inactive. For the same compound, the outcome in [7], in test [8], in [9], in test [10], in test [11] and in [12] was inactive. In addition, the compound was called inactive in test [13], in test [14], in [15], in test [16], in test [17] and in test [18]. For the same compound, in [19], the call was inactive.
